Among the data in PubChem BioAssay AID651785 (The Scripps Research Institute Molecular Screening Center, 2012) are inhibition values, retold here.

About 950 (40%) of roughly 2,400 compounds were called active. Only a sample is shown. Unmarked numbers belong to inactive results. Cut-off read from the data, not from the text of the source: active = inhibition above about 49%; inactive = the rest.

The test deals with Trace amine-associated receptor 1 (Homo sapiens) (UniProt Q96RJ0). Description: TAAR1 receptor blockers, repeat testing – cell-based, fluorescence, confirmation (AID 651785).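 Note: CHO-Ga16 host cells challenged with agonist PEA near its EC80; 0% = agonist at EC80 plus vehicle and 100% = vehicle with no agonist.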 The settings on record: TAAR1-expressing cells, fluorescence antagonist read-out; at 3 µM; stronger effect = higher value.
Trace amine-associated receptor 1 (Homo sapiens), sequence (Q96RJ0 whole entry, looked up, the tested form may be a part): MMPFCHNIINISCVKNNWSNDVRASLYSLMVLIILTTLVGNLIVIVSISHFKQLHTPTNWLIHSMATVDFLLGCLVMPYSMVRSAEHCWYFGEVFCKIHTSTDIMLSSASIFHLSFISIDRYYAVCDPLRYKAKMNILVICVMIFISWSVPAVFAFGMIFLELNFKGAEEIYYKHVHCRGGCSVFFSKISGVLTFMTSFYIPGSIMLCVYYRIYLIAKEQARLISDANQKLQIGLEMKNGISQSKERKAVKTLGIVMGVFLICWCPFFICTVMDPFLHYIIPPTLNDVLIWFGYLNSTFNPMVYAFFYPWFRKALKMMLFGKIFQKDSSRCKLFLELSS
For `CCOc1ccc(N2CC(C(=O)N/N=C/c3sccc3C)CC2=O)cc1` (stereo unspecified), the inhibition (usually the change of the read-out against control, counted positive when it falls) is 9.4%.

For `Nc1nonc1-n1nnc(C(=O)N/N=C/c2c[nH]c3ccccc23)c1-c1ccccc1`, the inhibition was 33.6%.

For `O=S1(=O)c2c(cccc2N2CCCCC2)O[C@H](COCc2ccccc2)CN1C1CC1`, the inhibition was 32.1%.

With `Cc1ccc2c(c1)N(CC(=O)NCCc1ccc(Cl)cc1)C(=O)c1cccnc1O2`, the inhibition is 50.5% (active).

`CN(c1ccccc1)S(=O)(=O)c1cc(C(=O)Nc2nc3ccccc3[nH]2)ccc1Cl`: the inhibition is 50.8% (active).

Take `COC(=O)[C@@]1(Sc2ccc(C)cc2)CC(=O)N(c2cccc(SC)c2)[C@@H]1c1ccccc1`: the inhibition was 47.3%.

As for `COc1cc(SC#N)ccc1N=Cc1c(C)[nH]n(-c2ccc(C)cc2)c1=O`, the inhibition is 67.6% (active).

In the case of `COc1ccc(OC)c2[nH]c(=O)c(CCNC(=O)C(=O)c3c[nH]c4ccccc34)cc12`, the inhibition is 49.5% (active).

Regarding `Cn1c2ccccc2c(=O)c2c(=O)n(Cc3ccco3)c(COc3ccccc3)nc21`, the inhibition was 51% (active).

For `COc1cc2ccccc2cc1C(=O)Nc1ccc(NC(=O)c2cccs2)cc1`, the inhibition is 45.9%.

For `COC(=O)c1sccc1NC(=O)c1cc(OC)c(OC)c(OC)c1`, the inhibition was 37.3%.

In the case of `Cc1cc(Br)ccc1NC(=O)c1cnc(N2CCN(c3ccccn3)CC2)c2ccccc12`, the inhibition is 55.2% (active).

Consider `O=C(N/N=C/c1ccc(OC(=O)c2ccccc2Cl)cc1)c1ccc(O)cc1`, for which the inhibition is 57% (active).

Consider `NNC(=O)CNC(c1ccccc1)c1cc(Cl)ccc1NC(=O)c1ccccc1` (stereo unspecified), for which the inhibition is 34.3%.

As to `O=C(NCCN1CCOCC1)c1ccccc1N1C(=O)[C@@H]2Cc3c([nH]c4ccccc34)C(c3cccc(Cl)c3)N2C1=O` (stereo partly specified), the inhibition was 39.5%.

Take `CCc1ccc2c(c1)NC(=O)C2(C)Cc1ccc(OC(F)(F)F)cc1` (stereo unspecified): the inhibition is 44.5%.

Consider `COc1ccc(-c2cc(C(=O)N(C)Cc3ccccc3)c3ccccc3n2)cc1`, for which the inhibition was 44.3%.

Take `CC/C(=N/Nc1ccccc1)c1cnnc(SC)n1`: the inhibition is 1.16%.

With `CC(=O)OCCN(CCCn1c(-c2ccncc2)nc2ccccc21)c1nc(-c2ccc(C)cc2)cs1`, the inhibition was 36.5%.

With `COc1ccc(/C=C/C(=O)Nc2ccc(C34CC5CC(CC(O)(C5)C3)C4)cc2)cc1OC`, the inhibition is 57.9% (active).

With `COc1ccc(-c2cc(C(=O)N(C)Cc3ccc(OC)c(OC)c3OC)c3ccccc3n2)cc1OC`, the inhibition was 56.9% (active).

`OC(c1ccccc1)(c1ccccc1)C1CCN(CCCOc2ccc(-c3ccsc3)cc2)CC1`: the inhibition is 43.2%.

As to `Cc1onc(-c2c(F)cccc2Cl)c1C(=O)Nc1cccc(S(=O)(=O)N2CCCCC2)c1`, the inhibition was 46%.

With `COc1ccc(S(=O)(=O)N2CCCC(C(=O)Nc3ccc(NC(=O)c4ccccn4)cc3)C2)cc1` (stereo unspecified), the inhibition is 56.2% (active).

On to `CC(=O)c1ccccc1OCc1ccc(C(=O)c2ccccc2)cc1`, for which the inhibition is 56.3% (active).

Turning to `Oc1ccccc1N1CCN(c2ncnc3sc(-c4ccccc4)cc23)CC1`, the inhibition was 47.6%.

For `COc1ccc(NC(=O)C2CCCN(S(=O)(=O)c3cccc4cccnc34)C2)cc1OC` (stereo unspecified), the inhibition was 45.3%.

For `CCOC(=O)C1C(c2ccc(OC)c(OC)c2)c2c([nH][nH]c2=O)CC1(C)O` (stereo unspecified), the inhibition is 38.7%.

`Cc1cc(C(C)(C)C)oc1C(=O)N(CC(=O)NC1CCCC1)Cc1ccc(Cl)cc1`: the inhibition is 43.7%.

For the compound `COc1ccc(CCNC(=O)C(=O)NCC2OCCN2S(=O)(=O)c2ccc(OC)c(C)c2)cc1` (stereo unspecified), the inhibition was 26.8%.

For `COC(=O)Cc1nnn2c1[C@H](C)[C@H](c1ccccc1Br)OCC2`, the inhibition was 65.9% (active).
